The list is not random: actives were taken first. Their share in the collection is about 5%.
AHR activator: activators of human aryl hydrocarbon receptor | activation, % at 5 µM | AHR-responsive luciferase reporter cells, luminescence | 2.5% of 320,000 active | P35869; in the data active means activation above about 47%
Target sequence (P35869 whole entry, looked up): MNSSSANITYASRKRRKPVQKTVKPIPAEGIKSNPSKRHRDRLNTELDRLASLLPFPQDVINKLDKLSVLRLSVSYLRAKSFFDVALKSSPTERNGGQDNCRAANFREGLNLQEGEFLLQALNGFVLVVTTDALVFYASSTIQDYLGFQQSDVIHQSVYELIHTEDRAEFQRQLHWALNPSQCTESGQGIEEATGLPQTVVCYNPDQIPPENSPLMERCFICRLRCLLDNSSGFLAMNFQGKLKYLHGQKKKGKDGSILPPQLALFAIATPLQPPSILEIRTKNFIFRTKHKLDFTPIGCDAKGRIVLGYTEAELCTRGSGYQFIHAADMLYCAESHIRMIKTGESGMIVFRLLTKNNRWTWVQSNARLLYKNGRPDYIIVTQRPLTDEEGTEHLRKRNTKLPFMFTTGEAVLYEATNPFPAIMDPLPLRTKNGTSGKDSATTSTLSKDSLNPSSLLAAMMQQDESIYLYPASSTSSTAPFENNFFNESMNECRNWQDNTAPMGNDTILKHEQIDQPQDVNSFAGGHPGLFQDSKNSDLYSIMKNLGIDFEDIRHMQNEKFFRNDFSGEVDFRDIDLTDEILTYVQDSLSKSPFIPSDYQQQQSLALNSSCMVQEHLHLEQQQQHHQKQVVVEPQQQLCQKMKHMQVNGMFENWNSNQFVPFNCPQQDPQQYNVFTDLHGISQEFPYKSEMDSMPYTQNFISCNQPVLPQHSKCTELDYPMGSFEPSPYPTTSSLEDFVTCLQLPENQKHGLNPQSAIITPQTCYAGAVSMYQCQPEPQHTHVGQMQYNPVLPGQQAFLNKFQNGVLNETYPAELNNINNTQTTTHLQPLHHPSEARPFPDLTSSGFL
SENP8 block-1: inhibitors of human SENP8 protease. inhibition, % at 10 µM. purified SENP8, Z-RLRGG-aminoluciferin cleavage, luminescence. AID 2540. 1.2% of 330,000 active; in the data active means inhibition above about 50%
SENP6 inh: SENP6 protease inhibition; inhibition, % at 10 µM; 1.8% of 330,000 active; Recombinant SENP6 catalytic domain, aminoluciferin luminescence; Q9GZR1;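 active means inhibition above about 50% at the single tested dose, limit read from the data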
SENP7 inh: inhibitors of human SENP7 protease; Q9BQF6; recombinant SENP7, Z-RLRGG-aminoluciferin luminescence, 40 min; inhibition, % at 5 µM; 1.5% of 330,000 active;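 active means inhibition above about 50% at the single test dose, limit read from the data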
EBI2 block: blocks human EBI2 receptor beta-arrestin signaling. EBI2 beta-arrestin recruitment, luminescence, 7a,25-OHC stimulated. inhibition, % at 5 µM. P32249. 0.81% of 360,000 active. AID 651636; in the data active means inhibition above about 38%;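 further: enzyme fragment complementation signal reports receptor beta-arrestin coupling in cells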
SENP8 block-2: inhibitors of human SENP8 protease; Q96LD8; recombinant SENP8, Nedd8 substrate fluorescence; inhibition, % at 20 µM; 0.64% of 360,000 active; AID 602440; in the data active means inhibition mostly above about 40%, no sharp cut-off; inactive means mostly below about 27%
SENP8 confirm: human SENP8 inhibition, confirmed | shares compounds with SENP7 inh | Recombinant SENP8, Z-RLRGG-aminoluciferin luminescence, 60 min | inhibition, % at 12.5 µM | 40% of 6,200 active;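 active means mean inhibition across replicates above about 50%, limit read from the data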
SENP6 conf: confirmation of human SENP6 protease inhibitors; shares compounds with SENP7 inh; recombinant SENP6, Z-RLRGG-aminoluciferin luminescence; 58% of 6,200 active; inhibition, % at 12.5 µM
SENP7 confirm: human SENP7 inhibition, confirmed; shares compounds with SENP7 inh; recombinant SENP7, Z-RLRGG-aminoluciferin luminescence, 40 min; inhibition, % at 12.5 µM; 69% of 6,200 active; AID 488917
Casp3 select: inhibits human caspase-3 in SENP selectivity test; shares compounds with SENP7 inh; purified caspase-3, Z-DEVD-aminoluciferin luminescence, 60 min; inhibition, % at 12.5 µM; 60% of 6,200 active;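 active means mean inhibition above about 50%, limit read from the data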
Luc interf: counter-screen for SENP inhibitors: luminescence interference; inhibition, % at 12.5 µM; shares compounds with SENP7 inh; Pre-incubated SENP8/Z-RLRGG-aminoluciferin, luciferase luminescence interference; 39% of 6,200 active;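 active means mean inhibition above about 50% when retested at one dose, limit read from the data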
Hits are given with their value; 0 = inactive; - = no result given.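 How the source made its calls, unless noted: active means mean inhibition above about 50% in the one-dose retest (limit read from the data); inactive means the rest.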

SMILES	AHR activator	SENP8 block-1	SENP6 inh	SENP7 inh	EBI2 block	SENP8 block-2	SENP8 confirm	SENP6 conf	SENP7 confirm	Casp3 select	Luc interf
CCCCCc1ccc(-c2ccc(OC)cc2)nc1	0	0	52	0	0	0	0	0	64	0	0
O=C(O)c1cccc(Nc2ccc([N+](=O)[O-])cn2)c1	0	90	91	93	0	0	92	92	101	83	93
CC(C)(C)NC(=O)CSc1nc2cc(S(=O)(=O)N3CCCCC3)ccc2o1	0	0	0	0	0	0	-	-	-	-	-
N#C/C(=C/c1ccc(O)c(O)c1)c1nc2ccccc2[nH]1	0	69.8	80.4	72.2	0	0	82.1	81.0	94.5	78.4	0
Cc1ccc(-c2cc(C(F)(F)F)c(C#N)c(=O)[nH]2)cc1	0	68	76	0	0	0	65	66	57	61	0
CCOC(=O)C(Oc1ccc(=O)n(-c2ccccc2)n1)C(C)=O (configuration not stated)	0	0	0	84	0	0	0	0	0	0	0
CCCCCC(=O)N1C[C@H](n2cc(-c3ccc(F)cc3)nn2)[C@@H](O)C[C@@H]1c1ccc(OC)cc1	-	-	-	-	0	0	-	-	-	-	-
C[C@@H]1CN([C@H](C)CO)C(=O)CCCn2nncc2CO[C@H]1CN(C)C(=O)c1ccncc1	-	-	-	-	0	0	-	-	-	-	-
CCCCCn1c(-c2ccco2)nc2nc3ccccc3nc21	0	0	0	0	0	0	-	-	-	-	-
O=C(Nc1nccs1)c1ccc(-c2ccccc2Cl)o1	54	62	79	70	0	0	66	69	0	0	0
COc1ccccc1N1CCN(c2nc3ccccn3c(=O)c2C=O)CC1	0	0	0	0	0	0	-	-	-	-	-
O=C1/C(=C\c2ccc(O)cc2)SC(=S)N1/N=C/c1ccc(O)cc1	0	90.2	97.6	83.1	0	0	0	0	0	0	57.2
COc1cc2[nH]c(=S)nc(NCc3ccccn3)c2cc1OC	-	-	-	-	0	0	-	-	-	-	-
O=c1[nH]c(SCc2ccc(Cl)cc2)nc2ccsc12	0	63.0	78.4	0	-	-	0	67.2	88.2	0	0
CCc1ccc2oc(-c3ccc(NC(C)=O)cc3)nc2c1	0	72	75	78	0	0	0	79	96	0	0
Cc1ccc(CNc2nc3ccccc3s2)s1	68	76	85	87	0	0	73	72	92	71	0
Cc1nnc2c(NCCc3ccccc3)nc3ccccc3n12	0	0	0	0	0	0	-	-	-	-	-
O=C(c1ccccc1)c1cnc(Nc2ccccc2Cl)s1	0	0	75	54	0	0	73	76	87	0	53
Cc1ccccc1NC(=O)c1cccc(S(=O)(=O)Oc2ccc([N+](=O)[O-])cc2)c1	0	0	0	97	0	0	0	0	0	0	0
Cc1ccc2cccc(N)c2n1	0	0	52	55	0	0	0	0	0	0	0
CC(C)(C)c1ccc(-c2ccc3c(c2)S(=O)(=O)c2ccccc2C3=O)cc1	0	0	0	0	0	0	-	-	-	-	-
C[C@@H]1CN([C@H](C)CO)S(=O)(=O)c2ccc(-c3ccc(C(=O)N(C)C)cc3)cc2O[C@H]1CN(C)C(=O)Cc1ccccn1	-	-	-	-	0	0	-	-	-	-	-
CC(=O)N1N=C(N)SC1(C)C	0	0	0	0	0	0	-	-	-	-	-
N/C(=N\OC(=O)C1CCCCC1)c1ccccn1	0	0	67.0	68.1	0	0	61.2	59.5	87.3	89.1	67.2
CCC(=O)Nc1nc(-c2ccc3c(c2)OCCO3)cs1	0	0	0	0	0	0	-	-	-	-	-
SMILES	AHR activator	SENP8 block-1	SENP6 inh	SENP7 inh	EBI2 block	SENP8 block-2	SENP8 confirm	SENP6 conf	SENP7 confirm	Casp3 select	Luc interf
Cc1cccc(C)c1OCc1cc(C(=O)N2CCN(c3ccc(F)cc3)CC2)no1	0	0	55	0	0	0	0	0	81	64	59
Cc1ccc(NC(=O)c2ccc3c(c2)OCCO3)cc1C	0	86	91	92	0	0	0	86	98	86	88
O=C(O/N=C1/CCCc2occc21)c1ccc(F)cc1	0	83	87	88	0	0	0	88	79	66	0
O=c1oc2ccccc2cc1-c1nc2c(s1)CCCC2	94.8	94.0	0	99.3	0	0	0	0	100.3	84.4	0
CCOc1ccc(-c2cc(N)n(S(=O)(=O)c3cccc4nsnc34)n2)cc1	0	0	0	0	0	0	-	-	-	-	-
Cc1ccc2[nH]c3c(NCc4ccccc4)ncnc3c2c1	-	0	0	0	-	-	-	-	-	-	-
O=C(CSc1nc2ccccc2[nH]1)c1ccc(Cl)s1	0	0	0	0	0	0	-	-	-	-	-
COc1cccc(C(=O)O/N=C(\N)c2ccccn2)c1	0	95.0	97.1	98.2	0	0	97.4	97.9	102.2	98.3	97.7
O=C(NCc1ccccc1Cl)[C@H]1CCCN1C(=O)[C@H]1CCCN1C(=O)c1ccc(Cl)cc1	-	-	-	-	0	0	-	-	-	-	-
COc1cc2ccccc2cc1C(=O)NC1CCCCC1	0	0	0	0	0	0	-	-	-	-	-
Cc1ccc(S(=O)(=O)Nc2nc(-c3ccccc3)cs2)cc1	0	0	0	0	0	0	-	-	-	-	-
CCOC(=O)c1ccccc1-c1csc(N)n1	0	0	0	0	0	0	-	-	-	-	-
COC(=O)c1c(NC(=O)Cn2cnc([N+](=O)[O-])n2)sc2c1CCC(C)C2 (configuration not stated)	0	0	0	0	0	0	-	-	-	-	-
CCNC(=O)C1(C)CCN(Cc2ccccc2-c2ccccc2)C1 (configuration not stated)	-	-	-	-	0	0	-	-	-	-	-
O=C(O)c1ccc(N/N=C/c2ccc(-c3cc(Cl)ccc3Cl)o2)cc1	0	53.4	76.2	0	0	0	0	84.6	86.5	0	0
O=C(Nc1ccc(Cl)cn1)c1cccnc1	0	0	0	0	0	0	-	-	-	-	-
COc1cc(C)nc(NS(=O)(=O)c2ccccc2Cl)n1	0	0	0	52	0	0	0	0	0	0	0
Cn1c(=O)c2ncn(CC(=O)Nc3cccc(-c4nc5ccccc5s4)c3)c2n(C)c1=O	0	60	72	0	0	0	0	0	64	0	0
CC(C)(C)N=C1C([N+](=O)[O-])=CC=C2C1=NC1(CCCCC1)N2O	0	0	0	0	0	0	-	-	-	-	-
